Reference: the supplement of paper PMC13380429

Test system: Vero E6 infected with SARS-CoV-2
Assay: inhibition of SARS-CoV-2 cytopathic effect; higher = more antiviral protection, active = above 15
Conditions: 48 h

Measured: inhibition of SARS-CoV-2 cytopathic effect

O=C(CN1CCN(Cc2ccc3c(c2)OCO3)CC1)N1c2ccccc2Sc2ccccc21 [fenoverine]
inactive: 1 nM 0.16% | 8.33 nM -2.81% | 100 nM 4.98% | 833.33 nM -0.47% | 10000 nM -3.71%

Oc1ccc2ccccc2c1Cc1c(O)ccc2ccccc12
inactive: 1 nM 2.61% | 8.33 nM -1.04% | 100 nM 2.9% | 833.33 nM -1.96% | 10000 nM 5.77%

CC(C)(O)C(Cl)(Cl)Cl [chlorobutanol]
inactive: 1 nM 0.34% | 8.33 nM 1.76% | 100 nM 0.44% | 833.33 nM 1.86% | 10000 nM -2.07%

Nc1nc(/C(=C/CC(=O)O)C(=O)N[C@@H]2C(=O)N3C(C(=O)O)=CCS[C@H]23)cs1 [ceftibuten]
inactive: 1 nM 0.43% | 8.33 nM 2.3% | 100 nM 2.51% | 833.33 nM 2.04% | 10000 nM 1.92%

N#Cc1c(N)nc(SCC(N)=O)c(C#N)c1-c1ccc(OCC2CC2)cc1
inactive: 1 nM 4.36% | 8.33 nM 2.85% | 100 nM 2.51% | 833.33 nM 10.1% | 10000 nM 12.1%

CN1C(=O)CC(C)(c2ccccc2)C1=O (stereo not given) [methsuximide]
inactive: 1 nM -1.1% | 8.33 nM 0% | 100 nM 1.03% | 833.33 nM 0.88% | 10000 nM -0.14%

Cc1ccccc1NC(=O)Nc1ccc(CC(=O)N(C)[C@@H](CC(C)C)C(=O)NCC[C@H](NC(=O)[C@@H]2CCCN2S(=O)(=O)c2cc(Cl)cc(Cl)c2)C(=O)O)cc1
inactive: 1 nM -1.88% | 8.33 nM 0.66% | 100 nM -0.65% | 833.33 nM 0.17% | 10000 nM -3.63%
